# About 410 targets per protein were measured; listed, in parts, are those with the strongest signals and a random draw of the rest.
# How the values were obtained:
# Assay in all cases: glycan array binding signal (z-score within array); higher = stronger binding
# Settings in all cases: glycan notation: IUPAC condensed, linker removed
# [1] = target: GlcNAc(b1-3)Gal(b1-4)GlcNAc(b1-3)Gal(b1-4)GlcNAc(b1-3)Gal(b1-4)GlcNAc(b1-3)Gal(b1-4)GlcNAc(b1-2)Man(a1-3)[GlcNAc(b1-3)Gal(b1-4)GlcNAc(b1-3)Gal(b1-4)GlcNAc(b1-3)Gal(b1-4)GlcNAc(b1-3)Gal(b1-4)GlcNAc(b1-2)Man(a1-6)]Man(b1-4)GlcNAc(b1-4)[Fuc(a1-6)]GlcNAc
# In short: (§1)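 Negative Z-scores can be read as non-binding. The Z-score is calculated within each array and then averaged across arrays of one protein sequence at different concentrations or buffers and across linkers. Arrays, 3228 in all, were curated from the Consortium for Functional Glycomics database and kept only where the protein sequence was available.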
# [2] = target: GlcNAc(b1-3)Gal(b1-4)GlcNAc(b1-3)Gal(b1-4)GlcNAc(b1-3)Gal(b1-4)GlcNAc(b1-3)Gal(b1-4)GlcNAc(b1-2)[GlcNAc(b1-3)Gal(b1-4)GlcNAc(b1-3)Gal(b1-4)GlcNAc(b1-3)Gal(b1-4)GlcNAc(b1-3)Gal(b1-4)GlcNAc(b1-6)]Man(a1-6)[GlcNAc(b1-3)Gal(b1-4)GlcNAc(b1-3)Gal(b1-4)GlcNAc(b1-3)Gal(b1-4)GlcNAc(b1-3)Gal(b1-4)GlcNAc(b1-2)Man(a1-3)]Man(b1-4)GlcNAc(b1-4)[Fuc(a1-6)]GlcNAc
# In short: as §1
# [3] = target: Kdn(a2-3)Gal(b1-4)GlcNAc
# In short: as §1
# [4] = target: Neu5Ac(a2-3)Gal
# In short: as §1
# [5] = target: Neu5Ac(a2-3)Gal(b1-3)GlcNAc(b1-2)Man
# In short: as §1
# [6] = target: Neu5Ac(a2-3)Gal(b1-3)[Fuc(a1-4)]GlcNAc(b1-3)Gal(b1-4)[Fuc(a1-3)]GlcNAc
# In short: as §1
# [7] = target: Neu5Ac(a2-3)Gal(b1-3)[Neu5Ac(a2-6)]GalNAc
# In short: as §1
# [8] = target: Neu5Ac(a2-3)Gal(b1-4)GlcNAc(b1-3)Gal(b1-4)GlcNAc(b1-3)Gal(b1-4)GlcNAc(b1-2)Man(a1-3)[Neu5Ac(a2-3)Gal(b1-4)GlcNAc(b1-3)Gal(b1-4)GlcNAc(b1-3)Gal(b1-4)GlcNAc(b1-2)Man(a1-6)]GalNAc
# In short: as §1
# [9] = target: Neu5Ac(a2-3)Gal(b1-4)GlcNAc(b1-3)Gal(b1-4)[Fuc(a1-3)]GlcNAc
# In short: as §1
# [10] = target: Neu5Ac(a2-3)Gal(b1-4)GlcNAc(b1-6)[Neu5Ac(a2-3)Gal(b1-3)]GalNAc
# In short: as §1
# [11] = target: Neu5Ac(a2-3)Gal(b1-4)[Fuc(a1-3)]GlcNAc(b1-3)GalNAc
# In short: as §1
# [12] = target: Neu5Ac(a2-3)Gal(b1-4)[Fuc(a1-3)]GlcNAc(b1-6)[Gal(b1-3)]GalNAc
# In short: as §1
# [13] = target: Neu5Ac(a2-3)[GalNAc(b1-4)]Gal(b1-4)Glc
# In short: as §1
# [14] = target: Neu5Ac(a2-6)Gal(b1-4)GlcNAc(b1-2)Man(a1-3)[Neu5Ac(a2-6)Gal(b1-4)GlcNAc(b1-2)Man(a1-6)]Man(b1-4)GlcNAc(b1-4)[Fuc(a1-6)]GlcNAc
# In short: as §1
# [15] = target: Neu5Ac(a2-6)Gal(b1-4)GlcNAc(b1-3)Gal(b1-4)GlcNAc(b1-3)Gal(b1-4)GlcNAc(b1-2)Man(a1-3)[Neu5Ac(a2-6)Gal(b1-4)GlcNAc(b1-3)Gal(b1-4)GlcNAc(b1-3)Gal(b1-4)GlcNAc(b1-2)Man(a1-6)]GalNAc
# In short: as §1
# [16] = target: Neu5Ac(a2-6)Gal(b1-4)GlcNAc(b1-3)Gal(b1-4)GlcNAc(b1-3)[Neu5Ac(a2-6)Gal(b1-4)GlcNAc(b1-3)Gal(b1-4)GlcNAc(b1-6)]GalNAc
# In short: as §1
# [17] = target: Neu5Ac(a2-8)Neu5Gc(a2-3)Gal(b1-4)GlcNAc
# In short: as §1
# [18] = target: Neu5Gc(a2-3)Gal(b1-4)[Fuc(a1-3)]GlcNAc
# In short: as §1
# [19] = target: Fuc(a1-2)Gal(b1-4)GlcNAc(b1-2)Man(a1-3)[Fuc(a1-2)Gal(b1-4)GlcNAc(b1-2)Man(a1-6)]Man(b1-4)GlcNAc(b1-4)GlcNAc
# In short: as §1
# [20] = target: Fuc(a1-2)Gal6S(b1-4)Glc6S
# In short: as §1
# [21] = target: Fuc(a1-2)[Gal(a1-4)]Gal(b1-4)GlcNAc
# In short: as §1
# [22] = target: Fuc(a1-3)[Gal3S(b1-4)]Glc6S
# In short: as §1
# [23] = target: Fuc(a1-3)[Gal3S(b1-4)]GlcNAc6S
# In short: as §1
# [24] = target: Fuc(a1-3)[GalNAc(b1-4)]GlcNAc
# In short: as §1
# [25] = target: Fuc(a1-4)GlcNAc
# In short: as §1
# [26] = target: Gal(a1-3)Gal(b1-4)[Fuc(a1-3)]GlcNAc
# In short: as §1
# [27] = target: Gal(b1-3)Gal
# In short: as §1
# [28] = target: Gal(b1-3)GalNAc(b1-4)Gal(b1-4)Glc
# In short: as §1
# [29] = target: Gal(b1-3)GlcNAc(b1-2)Man(a1-3)[Gal(b1-3)GlcNAc(b1-2)Man(a1-6)]Man(b1-4)GlcNAc(b1-4)[Fuc(a1-6)]GlcNAc
# In short: as §1
# [30] = target: Gal(b1-3)GlcNAc(b1-3)Gal(b1-4)Glc
# In short: as §1
# [31] = target: Gal(b1-3)[Fuc(a1-4)]GlcNAc(b1-3)Gal(b1-4)GlcNAc
# In short: as §1
# [32] = target: Gal(b1-4)GalNAc(a1-3)[Fuc(a1-2)]Gal(b1-4)GlcNAc
# In short: as §1
# [33] = target: Gal(b1-4)GlcNAc(b1-6)Gal(b1-4)GlcNAc
# In short: as §1
# [34] = target: Gal3S(b1-3)GlcNAc
# In short: as §1
# [35] = target: Gal3S(b1-4)Glc6S
# In short: as §1
# [36] = target: Gal3S(b1-4)[Fuc(a1-3)]Glc
# In short: as §1
# [37] = target: Gal3S4S(b1-4)GlcNAc
# In short: as §1
# [38] = target: Gal3S6S(b1-4)GlcNAc6S
# In short: as §1
# [39] = target: Glc(a1-4)Glc
# In short: as §1
# [40] = target: Glc(a1-6)Glc(a1-6)Glc
# In short: as §1
# [41] = target: GlcA(b1-3)Gal
# In short: as §1
# [42] = target: GlcNAc(b1-3)Gal(b1-4)GlcNAc(b1-3)Gal(b1-4)GlcNAc
# In short: as §1
# [43] = target: GlcNAc(b1-4)GlcNAc
# In short: as §1
# [44] = target: GlcNAc(b1-4)GlcNAc(b1-4)GlcNAc
# In short: as §1
# [45] = target: GlcNAc(b1-6)Gal(b1-4)GlcNAc
# In short: as §1
# [46] = target: Man(a1-2)Man(a1-2)Man(a1-6)[Man(a1-3)]Man
# In short: as §1
# [47] = target: Neu5Ac(a2-3)Gal(b1-3)GalNAc
# In short: as §1
# [48] = target: Neu5Ac(a2-3)Gal(b1-3)GalNAc(b1-4)[Neu5Ac(a2-3)]Gal(b1-4)Glc
# In short: as §1
# [49] = target: Neu5Ac(a2-3)Gal(b1-3)GalNAc6S
# In short: as §1
# [50] = target: Neu5Ac(a2-3)Gal(b1-3)GlcNAc
# In short: as §1
# [51] = target: Neu5Ac(a2-3)Gal(b1-3)[Fuc(a1-4)]GlcNAc(b1-3)Gal(b1-3)[Fuc(a1-4)]GlcNAc
# In short: as §1
# [52] = target: Neu5Ac(a2-3)Gal(b1-4)GlcNAc(b1-2)Man(a1-3)[Neu5Ac(a2-6)Gal(b1-4)GlcNAc(b1-2)Man(a1-6)]Man(b1-4)GlcNAc(b1-4)GlcNAc
# In short: as §1
# [53] = target: Neu5Ac(a2-6)Gal(b1-4)Glc
# In short: as §1
# [54] = target: Neu5Ac(a2-6)Gal(b1-4)GlcNAc(b1-2)Man(a1-3)[GlcNAc(b1-2)Man(b1-4)GlcNAc(b1-2)Man(a1-6)]Man(b1-4)GlcNAc(b1-4)GlcNAc
# In short: as §1
# [55] = target: Neu5Ac(a2-6)Gal(b1-4)GlcNAc(b1-2)Man(a1-3)[Man(a1-6)]Man(b1-4)GlcNAc(b1-4)GlcNAc
# In short: as §1
# [56] = target: Neu5Ac(a2-6)Gal(b1-4)GlcNAc(b1-3)Gal(b1-4)GlcNAc
# In short: as §1
# [57] = target: Neu5Ac(a2-8)Neu5Ac(a2-3)[GalNAc(b1-4)]Gal(b1-4)Glc
# In short: as §1
# [58] = target: Neu5Gc(a2-3)Gal(b1-4)Glc
# In short: as §1
binder,measurement,setting,value
PX9961T-pdi-555-33-555 (Parabacteroides distasonis) (protein) FDEETAFQSPTLVYVNTVASLYNNMFKIMGNDRHVYDLNTFSSDEAMLPCRIGDWEDGGLWQNIFLHRWGTMNDLTKNSWDFLYEQIGKCNQSVDKLQAFAEEQPDVEYFKVYLEEVRAVRAFFYYELLDLFARVPLVTSSTTPMSEVKQSERSVVFNFVRSELEEALPYLSDNRSNQKGEYYGRITKPVAYMILAKLALNAEVYADDNWTDGNRPAGKNIKFTVDGKEMNAWEATIAYVDKLEALGYKLQGNFSENFAVANETSVENIFTVPMDPVAYPDAKDYNLVRTRHYDHATAYGQSGWNGSCATVKAMNVFKFGTADEDPRCKLTYFTGEVTGPDGKTIYTEWDGQKVPLKYEPNAPKVYMDASDGLLVKTAGARMAKYEFDQNAQDGGNLHGNDCVIFRFADALLMKAEAKIRLGQNGDDEVNQVRNRVGAKPLQNVTLDTLLDERMLELAWEGVRRQDLIRFGKFTEATVDRYVGVKHFASSLDYQEDKTGYTTVFSIYADILSLNPNLTQNPGY,glycan array binding signal (z-score),[1],0.229
same,glycan array binding signal (z-score),[2],-0.523
same,glycan array binding signal (z-score),[3],-0.683
same,glycan array binding signal (z-score),[4],-0.213
same,glycan array binding signal (z-score),[5],-0.451
same,glycan array binding signal (z-score),[6],-0.031
same,glycan array binding signal (z-score),[7],-0.194
same,glycan array binding signal (z-score),[8],1.63
same,glycan array binding signal (z-score),[9],-0.528
same,glycan array binding signal (z-score),[10],1.08
same,glycan array binding signal (z-score),[11],1.68
same,glycan array binding signal (z-score),[12],-0.177
same,glycan array binding signal (z-score),[13],1.56
same,glycan array binding signal (z-score),[14],-0.612
same,glycan array binding signal (z-score),[15],0.737
same,glycan array binding signal (z-score),[16],1.82
same,glycan array binding signal (z-score),[17],20.7
same,glycan array binding signal (z-score),[18],0.358
"GIINTLQKYYCRVRGGRCAVLSCLPKEEQIGKCSTRGRKCCRRKK [Beta-Defensin 3 (Homo sapiens), P81534]",glycan array binding signal (z-score),[19],-0.692
same,glycan array binding signal (z-score),[20],5.67
same,glycan array binding signal (z-score),[21],-0.449
same,glycan array binding signal (z-score),[22],3.57
same,glycan array binding signal (z-score),[23],8.21
same,glycan array binding signal (z-score),[24],-0.467
same,glycan array binding signal (z-score),[25],-0.369
same,glycan array binding signal (z-score),[26],-0.233
same,glycan array binding signal (z-score),[27],0.134
same,glycan array binding signal (z-score),[28],-0.315
same,glycan array binding signal (z-score),[29],-0.62
same,glycan array binding signal (z-score),[30],-0.348
same,glycan array binding signal (z-score),[31],-0.493
same,glycan array binding signal (z-score),[32],-0.395
same,glycan array binding signal (z-score),[33],-0.485
same,glycan array binding signal (z-score),[34],0.98
same,glycan array binding signal (z-score),[35],4.37
same,glycan array binding signal (z-score),[36],0.062
same,glycan array binding signal (z-score),[37],4.31
same,glycan array binding signal (z-score),[38],3.11
same,glycan array binding signal (z-score),[39],0.053
same,glycan array binding signal (z-score),[40],-0.18
same,glycan array binding signal (z-score),[41],1.72
same,glycan array binding signal (z-score),[42],-0.356
same,glycan array binding signal (z-score),[43],-0.569
same,glycan array binding signal (z-score),[44],-0.463
same,glycan array binding signal (z-score),[45],-0.369
same,glycan array binding signal (z-score),[46],-0.442
same,glycan array binding signal (z-score),[47],-0.221
same,glycan array binding signal (z-score),[48],-0.555
same,glycan array binding signal (z-score),[49],1.18
same,glycan array binding signal (z-score),[50],-0.304
same,glycan array binding signal (z-score),[51],-0.364
same,glycan array binding signal (z-score),[52],-0.484
same,glycan array binding signal (z-score),[53],-0.294
same,glycan array binding signal (z-score),[54],-0.583
same,glycan array binding signal (z-score),[55],-0.313
same,glycan array binding signal (z-score),[56],-0.64
same,glycan array binding signal (z-score),[57],-0.591
same,glycan array binding signal (z-score),[58],-0.025

# Source: the supplement of paper PMC8728848
